Measured values taken from PubChem BioAssay (NCATS).
Results filed as inconclusive are left out. Activity calls are given as the source filed them. Unless noted, calls follow the shape of the dose curve; as a rule, active = well fitted curve in the direction sought with a large enough effect; inconclusive = small, poorly fitted or top-dose-only effect, or another doubt; inactive = no such curve, though single readings can be large; an effect the other way counts as inactive or inconclusive.

Columns and labels:
Furin (Homo sapiens) = Furin (Homo sapiens) (UniProt P09958); experiment: Furin counterscreen qHTS for Zika virus inhibitors (AID 1347149); also: nearly all actives have a fitted effect of over 70% in size; also: potency is read from the fitted curve at half-maximal effect;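 as to activity change, negative = inhibition: purified recombinant full-length human furin enzyme at 5 nM; fluorescence gain from furin cutting a BOC-RVRR-AMC peptide substrate over 15 min; top concentration of the series differs between compounds; plate controls were no-inhibitor control for no effect and no-enzyme control for full effect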
Sequence of Furin (Homo sapiens) (P09958 whole entry, looked up): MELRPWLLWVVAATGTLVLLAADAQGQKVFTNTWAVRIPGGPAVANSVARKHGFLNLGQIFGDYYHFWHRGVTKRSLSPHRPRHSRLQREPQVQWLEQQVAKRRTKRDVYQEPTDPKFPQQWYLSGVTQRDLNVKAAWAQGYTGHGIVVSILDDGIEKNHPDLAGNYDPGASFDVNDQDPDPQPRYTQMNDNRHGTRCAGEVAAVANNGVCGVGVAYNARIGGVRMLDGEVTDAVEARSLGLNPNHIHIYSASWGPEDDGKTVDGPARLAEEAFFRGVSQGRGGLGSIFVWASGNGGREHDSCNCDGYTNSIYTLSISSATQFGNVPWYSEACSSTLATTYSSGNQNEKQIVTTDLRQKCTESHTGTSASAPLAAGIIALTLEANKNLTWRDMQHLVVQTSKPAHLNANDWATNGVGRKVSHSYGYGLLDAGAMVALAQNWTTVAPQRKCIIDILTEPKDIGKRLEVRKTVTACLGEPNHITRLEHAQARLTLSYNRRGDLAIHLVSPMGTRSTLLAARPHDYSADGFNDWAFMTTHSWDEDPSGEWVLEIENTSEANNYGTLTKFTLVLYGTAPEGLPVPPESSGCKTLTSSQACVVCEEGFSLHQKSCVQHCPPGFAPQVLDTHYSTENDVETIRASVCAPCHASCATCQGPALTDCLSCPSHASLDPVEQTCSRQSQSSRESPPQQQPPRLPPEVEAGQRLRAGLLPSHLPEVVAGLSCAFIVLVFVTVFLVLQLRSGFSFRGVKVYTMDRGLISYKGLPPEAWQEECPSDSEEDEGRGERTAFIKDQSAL
Procedure, shortened: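 Counterscreen measures cleavage of 2 microM BOC-RVRR-AMC, below its ~15 microM Km, by 5 nM full-length human furin at pH 7.0 after a 15-min compound preincubation. Inhibition derives from the 15-min fluorescence increase at 37C.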

[1] = Confirmatory screen GU Rhodamine qHTS for Zika virus inhibitors qHTS (AID 1347157); also: potency is read from the fitted curve at half-maximal effect; nearly all actives have a fitted effect of over 70% in size
Procedure, shortened: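 Unlinked NS2B/NS3, 25 nM; Rhod110 peptide, 1.5 microM; compounds, up to 114 microM. Reaction run 15 min at RT in 10 mM Tris-HCl pH 8.0, 0.01% Tween 20; kinetic fluorescence change fitted with a 4-parameter Hill model.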

[2] = ZIKV-mCherry secondary qHTS for Zika virus inhibitors (AID 1347158); also: potency is read from the fitted curve at half-maximal effect; as to activity change, negative = inhibition: top concentration of the series differs between compounds
Procedure, shortened: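 Read-out is percent infection: mCherry-positive Vero cells (nuclear-proximal intensity >450 RFU, 3 SD above negative controls) counted by high-content imaging of Hoechst-stained, PFA-fixed wells after 48-72 h with ZIKV-mCherry at MOI 1 and compound.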

[3] = Confirmatory screen NINDS Rhodamine qHTS for Zika virus inhibitors (AID 1347161); also: nearly all actives have a fitted effect of over 60% in size; also: potency is read from the fitted curve at half-maximal effect;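 as to activity change, negative = inhibition: purified Zika NS2B-NS3 protease with linked NS2B cofactor domain and Rhodamine110 peptide substrate; plate controls were no-inhibitor control for no effect and no-enzyme control for full effect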
Procedure, shortened: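 qHTS dose-response: 25 nM linked protease, pH 8.0 Tris/Tween buffer, cpd titration, 15 min RT preinc, 1.5 microM Rhod110 peptide, 15 min reaction (~15% conversion), Ex480/Em540; 4-parameter Hill fit.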

[4] = system: Zika virus NS2B-NS3 protease (linked construct); experiment: 384 well plate NINDS Rhodamine confirmatory qHTS for Zika virus inhibitors (AID 1347164);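 also: fluorescence from protease cleavage of Ac-LKRR-rhodamine 110 substrate; potency is read from the fitted curve at half-maximal effect; nearly all actives have a fitted effect of over 65% in size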
Procedure, shortened: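 Linked protease at a final 5 nM, 30 nM or 60 nM was preincubated ~15 min with compounds, then given 10 microM Ac-LKRR-Rhodamine 110. Fluorescence (ex 485/em 538 nm) after 25 min in the dark at room temperature.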

[5] = Tertiary RLuc qRT-PCR qHTS assay for Zika virus inhibitors (AID 1347169); also: top concentration of the series differs between compounds; % is scaled to controls: 0 for no effect and ±100 for the full control effect; nearly all actives have a fitted effect of over 55% in size
Procedure, shortened: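 Vero cells (1,000 per well) plated overnight at 37 degrees C, treated with compound in DMSO, then infected with recombinant ZIKV-RLuc (Cambodian) at MOI 1-2 for 48-72 hrs. Live-cell Renilla luciferase substrate added; luminescence read after 1-1.5 hrs.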

[6] = system: Zika virus NS2B-NS3 protease (linked construct); experiment: Confirmatory screen NINDS AMC qHTS for Zika virus inhibitors (AID 1347152); also: nearly all actives have a fitted effect of over 70% in size; also: potency is read from the fitted curve at half-maximal effect;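 as to activity change, negative = inhibition: AMC fluorescence gain from cleaved Bz-Nle-KRR-AMC substrate over 15 min; top concentration of the series differs between compounds; 0% = no-inhibitor control and -100% = no-enzyme control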
Procedure, shortened: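 Purified NS2B-NS3 protease with NS2B hydrophilic domain linked to NS3 protease domain by flexible linker, 1 nM final in 10 mM Tris-HCl pH 8.0, 0.01% Tween 20. Compounds preincubated 15 min, room temperature; Bz-Nle-KRR-AMC 10 microM (Km 18.3 µM); 15-min fluorescence change, 4-parameter Hill fit.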

[7] = system: Zika virus NS2B-NS3 protease (linked); experiment: 384 well plate NINDS AMC confirmatory qHTS for Zika virus inhibitors (AID 1347163); also: nearly all actives have a fitted effect of over 50% in size; also: potency is read from the fitted curve at half-maximal effect;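 as to activity change, negative = inhibition: linked protease at 5 30 or 60 nM final depending on run; fluorescence of AMC released from Ac-VKTGKR-AMC peptide cleaved by the protease; top concentration of the series differs between compounds; 0% = no-inhibitor control and -100% = no-enzyme control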
Procedure, shortened: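 Enzyme (5, 30 or 60 nM final) first met test compounds for ~15 min. The AMC-tagged peptide Ac-VKTGKR-AMC followed at 30 microM. Fluorescence was then recorded at 25 min and scaled against no-enzyme and no-inhibitor wells.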

[8] = system: Zika virus NS2B-NS3 protease (unlinked complex); experiment: Confirmatory screen GU AMC qHTS for Zika virus inhibitors (AID 1347153);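 also: percent inhibition with 0% = no inhibitor control and 100% = no enzyme control; nearly all actives have a fitted effect of over 70% in size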
Procedure, shortened: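 Fluorescence change (ex 340/em 450 nm) over 15 min, ~20% substrate conversion, normalized to no-inhibitor and no-enzyme controls, then Hill-fitted. Unlinked protease at 25 nM; AMC peptide 10 µM.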

[9] = Vero cells viability qHTS for Zika virus inhibitors (AID 1347167); also: % is scaled to controls: 0 for no effect and ±100 for the full control effect
Procedure, shortened: (§1)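 To flag cytotoxic protease inhibitors, viability is measured by ATP-dependent luminescence (CellTiter Glo) after cells attached overnight receive compound for 24 to 48 hours in DMEM with 4% FBS.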

[10] = HepG2 cells viability qHTS for Zika virus inhibitors (AID 1347168); also: % is scaled to controls: 0 for no effect and ±100 for the full control effect
Procedure, shortened: as §1

[11] = Primary qHTS for small molecule stabilizers of the endoplasmic reticulum resident proteome: Secreted ER Calcium Modulated Protein (SERCaMP) assay (AID 1508630); also: % is scaled to controls: 0 for no effect and ±100 for the full control effect
Procedure, shortened: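 The SH-SY5Y reporter protocol was run at 3 concentrations up to 38.3 uM (primary) or 11 concentrations (follow-up): 16 h compound, 100 nM thapsigargin for 4 h, then extracellular luciferase luminescence.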

[12] = target: Cytochrome P450 3A4 (Homo sapiens) (UniProt P08684); experiment: qHTS Assay for Activators of Cytochrome P450 3A4 (AID 885); also: nearly all actives have a fitted effect of over 65% in size
Sequence of Cytochrome P450 3A4 (Homo sapiens) (P08684 whole entry, looked up): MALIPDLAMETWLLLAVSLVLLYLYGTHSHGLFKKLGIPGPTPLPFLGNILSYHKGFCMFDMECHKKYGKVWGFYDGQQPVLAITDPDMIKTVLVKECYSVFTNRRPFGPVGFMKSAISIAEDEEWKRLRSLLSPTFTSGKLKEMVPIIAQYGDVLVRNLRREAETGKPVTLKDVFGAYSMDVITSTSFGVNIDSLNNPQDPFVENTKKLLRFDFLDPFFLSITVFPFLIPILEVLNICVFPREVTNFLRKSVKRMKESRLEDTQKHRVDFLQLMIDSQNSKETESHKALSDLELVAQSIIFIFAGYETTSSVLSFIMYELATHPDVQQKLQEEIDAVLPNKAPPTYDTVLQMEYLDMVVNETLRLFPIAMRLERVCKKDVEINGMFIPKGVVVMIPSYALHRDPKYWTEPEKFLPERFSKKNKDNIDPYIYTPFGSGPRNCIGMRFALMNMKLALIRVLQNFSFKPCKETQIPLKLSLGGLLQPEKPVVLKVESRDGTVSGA
Procedure, shortened: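 Activators are scored by enhanced luminescence from CYP3A4 conversion of luciferin-PPXE (25uM, equal to KM) to luciferin, after 60 min at RT with an NADPH-regenerating system.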

[13] = Confirmation and Secondary Assay for Modulators of Hemoglobin Beta Chain Splicing at IVS2 654 locus (AID 910);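 also: per-well total GFP intensity by laser scanning cytometry after 2-day treatment; % of control where 0% means no effect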
Procedure, shortened: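 HeLa cells stably carrying EGFP interrupted by mutant beta-globin IVS2-654 intron (CMV-driven) were treated with compound for 2 days at 37C; corrected splicing was scored as total peak GFP intensity per well (488 nm excitation, 500-520 nm emission).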

[14] = Confirmation and Secondary Assay for Modulators of Hemoglobin Beta Chain Splicing at IVS2 705 locus (AID 930);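 also: HeLa cells stably expressing the EGFP-705 splicing reporter; GFP fluorescence per well restored by corrected splicing of the IVS2-705 intron in EGFP; % of control where 0% means no effect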
Procedure, shortened: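 Assay measures total GFP intensity per well in HeLa EGFP-705 cells after 2 days with compound; mis-splicing normally truncates EGFP, so fluorescence indicates corrected splicing.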

[15] = qHTS Assay for Lipid Storage Modulators (AID 1519; calls by dose curve); settings: Drosophila S3 cells, BODIPY lipid droplet/cell ratio, laser cytometry, cells loaded with oleic acid
Procedure, shortened: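 Cells seeded at 5,000 per well were treated with compounds over a concentration series and loaded with oleic acid (400 uM, as added). Lipid droplet fluorescence (488 nm excitation, 500-530 nm channel) was read by laser-scanning cytometry and normalized to 20 uM Triacsin C.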

[16] = target: Tyrosyl-DNA phosphodiesterase 1 (Homo sapiens) (UniProt Q9NUW8); experiment: Confirmation Assay for Inhibitors of Tyrosyl-DNA Phosphodiesterase (TDP1) (AID 489007); settings: recombinant human TDP1 enzymatic activity, dose-response; also: potency is read from the fitted curve at half-maximal effect; nearly all actives have a fitted effect of over 40% in size
Sequence of Tyrosyl-DNA phosphodiesterase 1 (Homo sapiens) (Q9NUW8 whole entry, looked up): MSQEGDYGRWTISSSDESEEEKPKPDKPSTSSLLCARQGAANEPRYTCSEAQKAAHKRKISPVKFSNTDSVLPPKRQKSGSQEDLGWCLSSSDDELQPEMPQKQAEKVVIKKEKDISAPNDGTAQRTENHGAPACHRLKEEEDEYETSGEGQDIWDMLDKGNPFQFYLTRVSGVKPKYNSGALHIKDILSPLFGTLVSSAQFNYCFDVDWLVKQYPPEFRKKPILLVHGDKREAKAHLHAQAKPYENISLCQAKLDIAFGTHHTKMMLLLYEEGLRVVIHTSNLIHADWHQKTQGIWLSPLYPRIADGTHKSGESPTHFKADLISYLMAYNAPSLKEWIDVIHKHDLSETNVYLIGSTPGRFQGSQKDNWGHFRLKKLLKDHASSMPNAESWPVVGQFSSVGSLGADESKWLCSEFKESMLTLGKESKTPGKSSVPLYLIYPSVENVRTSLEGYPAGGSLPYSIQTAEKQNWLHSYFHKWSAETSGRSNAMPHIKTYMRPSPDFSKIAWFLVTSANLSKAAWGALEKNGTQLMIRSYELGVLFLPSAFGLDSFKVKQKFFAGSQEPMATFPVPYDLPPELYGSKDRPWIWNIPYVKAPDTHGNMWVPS
Procedure, shortened: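 AlphaScreen read-out: streptavidin donor and anti-FITC acceptor beads (10 ug/ml) bind intact substrate, so Tdp1 removal of tyrosine-FITC lowers signal. Enzyme 1 nM, substrate 15 nM, 5 min reaction at room temperature after 15 min compound preincubation.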

[17] = target: N-terminal Xaa-Pro-Lys N-methyltransferase 1 (Homo sapiens) (UniProt Q9BV86); experiment: Confirmatory qHTS for Inhibitors of N-terminal methyltransferase 1 (NTMT1): MTaseGlo Assay (AID 1645874);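 also: luminescence from SAH made as NTMT1 methylates SPKRIA peptide using SAM; 0% = DMSO control and -100% = no-enzyme control; nearly all actives have a fitted effect of over 65% in size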
Sequence of N-terminal Xaa-Pro-Lys N-methyltransferase 1 (Homo sapiens) (Q9BV86 whole entry, looked up): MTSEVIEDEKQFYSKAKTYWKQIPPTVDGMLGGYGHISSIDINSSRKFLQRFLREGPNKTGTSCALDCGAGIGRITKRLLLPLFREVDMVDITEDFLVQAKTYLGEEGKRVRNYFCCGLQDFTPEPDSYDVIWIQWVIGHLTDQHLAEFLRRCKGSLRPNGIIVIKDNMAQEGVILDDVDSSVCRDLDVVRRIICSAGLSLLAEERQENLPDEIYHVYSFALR
Procedure, shortened: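 Enzyme mix (125 nM NTMT1, 100 uM SAM) + compound, 15 min RT; + 1 uM SPKRIA, 30 min RT, dark; MTase-Glo reagent 30 min, detection solution 30 min; luminescence. % inhibition vs no-enzyme/DMSO controls, 4-parameter Hill fit.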

[18] = target: Rap guanine nucleotide exchange factor 4 (Homo sapiens) (UniProt Q8WZA2); experiment: Confirmatory qHTS for agonist of cAMP-regulated guanine nucleotide exchange factor 4 (EPAC2) (AID 1645884);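 also: nucleotide exchange releases bodipy-GDP from Rap1 and this lowers its fluorescence; % is scaled to controls: 0 for no effect and ±100 for the full control effect; nearly all actives have a fitted effect of over 65% in size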
Sequence of Rap guanine nucleotide exchange factor 4 (Homo sapiens) (Q8WZA2 whole entry, looked up): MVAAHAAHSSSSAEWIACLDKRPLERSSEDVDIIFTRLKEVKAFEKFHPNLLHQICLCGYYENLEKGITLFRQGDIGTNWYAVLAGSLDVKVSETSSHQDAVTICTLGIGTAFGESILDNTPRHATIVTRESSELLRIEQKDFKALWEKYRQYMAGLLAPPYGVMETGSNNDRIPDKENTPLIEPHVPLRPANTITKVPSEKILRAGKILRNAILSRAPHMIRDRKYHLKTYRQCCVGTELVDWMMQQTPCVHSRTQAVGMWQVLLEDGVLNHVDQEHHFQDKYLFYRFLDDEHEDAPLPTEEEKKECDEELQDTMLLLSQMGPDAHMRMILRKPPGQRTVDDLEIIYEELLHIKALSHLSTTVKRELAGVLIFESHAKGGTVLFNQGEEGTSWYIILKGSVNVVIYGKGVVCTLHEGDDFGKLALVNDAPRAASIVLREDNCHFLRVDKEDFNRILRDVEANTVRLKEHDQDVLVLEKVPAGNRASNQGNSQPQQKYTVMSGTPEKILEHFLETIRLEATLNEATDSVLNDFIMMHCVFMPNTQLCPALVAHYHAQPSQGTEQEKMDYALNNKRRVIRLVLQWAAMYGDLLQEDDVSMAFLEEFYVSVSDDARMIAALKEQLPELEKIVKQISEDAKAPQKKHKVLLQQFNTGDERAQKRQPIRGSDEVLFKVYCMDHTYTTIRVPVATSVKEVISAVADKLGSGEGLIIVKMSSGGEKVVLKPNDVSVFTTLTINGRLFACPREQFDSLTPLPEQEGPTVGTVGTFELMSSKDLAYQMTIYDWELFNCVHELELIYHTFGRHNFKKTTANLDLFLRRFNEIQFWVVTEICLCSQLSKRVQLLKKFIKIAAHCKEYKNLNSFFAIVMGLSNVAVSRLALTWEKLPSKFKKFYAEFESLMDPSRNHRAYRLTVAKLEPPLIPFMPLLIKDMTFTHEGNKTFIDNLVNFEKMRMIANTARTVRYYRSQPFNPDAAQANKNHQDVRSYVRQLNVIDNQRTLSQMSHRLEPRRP

[19] = target: Rap guanine nucleotide exchange factor 4 (Homo sapiens) (UniProt Q8WZA2); experiment: Confirmatory qHTS for antagonist of cAMP-regulated guanine nucleotide exchange factor 4 (EPAC2) (AID 1645885); also: % is scaled to controls: 0 for no effect and ±100 for the full control effect; nearly all actives have a fitted effect of over 25% in size
[20] = target: Rap guanine nucleotide exchange factor 3 (Homo sapiens) (UniProt O95398); experiment: Counterscreen qHTS for antagonist of cAMP-regulated guanine nucleotide exchange factor 3 (EPAC1) (AID 1645888);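 also: fluorescence loss as bound BODIPY-GDP is released from Rap1B; % of control where 0% means no effect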
Sequence of Rap guanine nucleotide exchange factor 3 (Homo sapiens) (O95398 whole entry, looked up): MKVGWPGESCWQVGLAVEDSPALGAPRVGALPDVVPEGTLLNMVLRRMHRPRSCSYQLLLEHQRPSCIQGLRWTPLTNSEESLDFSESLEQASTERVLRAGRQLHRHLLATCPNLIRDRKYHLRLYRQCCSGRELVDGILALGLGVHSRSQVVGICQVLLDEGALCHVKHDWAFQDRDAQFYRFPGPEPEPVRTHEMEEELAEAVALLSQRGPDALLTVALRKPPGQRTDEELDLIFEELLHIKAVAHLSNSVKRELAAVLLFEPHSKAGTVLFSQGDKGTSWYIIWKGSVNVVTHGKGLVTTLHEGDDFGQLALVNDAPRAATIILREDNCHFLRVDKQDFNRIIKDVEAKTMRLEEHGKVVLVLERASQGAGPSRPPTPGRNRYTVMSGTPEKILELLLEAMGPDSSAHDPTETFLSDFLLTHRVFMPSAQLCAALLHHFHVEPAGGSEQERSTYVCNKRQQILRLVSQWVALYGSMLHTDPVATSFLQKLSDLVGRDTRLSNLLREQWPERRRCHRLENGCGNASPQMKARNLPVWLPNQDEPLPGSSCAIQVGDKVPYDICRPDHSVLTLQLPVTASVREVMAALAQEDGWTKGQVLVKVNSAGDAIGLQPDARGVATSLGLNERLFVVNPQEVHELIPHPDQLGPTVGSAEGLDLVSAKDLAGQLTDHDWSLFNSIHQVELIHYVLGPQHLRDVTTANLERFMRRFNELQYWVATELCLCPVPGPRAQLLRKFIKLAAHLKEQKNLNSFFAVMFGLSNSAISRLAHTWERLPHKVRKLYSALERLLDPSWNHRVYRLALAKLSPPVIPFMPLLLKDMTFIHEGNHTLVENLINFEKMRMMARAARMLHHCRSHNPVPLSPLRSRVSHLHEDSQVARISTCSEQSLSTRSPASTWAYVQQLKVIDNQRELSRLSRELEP
Procedure, shortened: (§2)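 Measured: fluorescence of BODIPY-GDP bound to Rap1B, which falls as exchange proceeds. Conditions include 50 uM competing GDP, 5 and 30 min reads, and a later cAMP challenge for antagonist detection.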

[21] = target: Rap guanine nucleotide exchange factor 3 (Homo sapiens) (UniProt O95398); experiment: Counterscreen qHTS for agonist of cAMP-regulated guanine nucleotide exchange factor 3 (EPAC1) (AID 1645889); also: potency is read from the fitted curve at half-maximal effect; nearly all actives have a fitted effect of over 40% in size
Procedure, shortened: as §2

O=C(O)Cn1nnc(-c2ccc(OCc3cccc(C(F)(F)F)c3)cc2)n1
inactive: Potency (Furin (Homo sapiens)) | Potency [2] | Potency [5]
active: Potency [1] 25.1 µM | Potency [3] 8.91 µM | Potency [4] 112 µM

Clc1ccc(-c2nn3c(COc4cccc(OCc5nnc6sc(-c7ccc(Cl)cc7)nn56)c4)nnc3s2)cc1
inactive: Potency (Furin (Homo sapiens)) | Potency [5]
active: Potency [6] 50.1 µM | Potency [3] 20 µM | Potency [7] 12.6 µM

Cc1oc2c(cc(NS(=O)(=O)c3ccc(Br)cc3)c3ccccc32)c1C(=O)OCc1ccccc1
active: Potency [1] 31.6 µM | Potency [3] 39.8 µM | Potency [4] 63.1 µM
inactive: Potency (Furin (Homo sapiens)) | Potency [2]

O=C(O)c1ccc2c(ccc3nn(-c4ccc(/C=C/c5ccc(-n6nc7ccc8cc(C(=O)O)ccc8c7n6)cc5[S+](=O)([O-])[O-])c([S+](=O)([O-])[O-])c4)nc32)c1
active: Potency [1] 2.82 µM | Potency [2] 4.47 µM | Potency [3] 6.31 µM | Potency [4] 12.6 µM
inactive: Potency (Furin (Homo sapiens)) | Potency [7] | Potency [5]

O=C(O)c1cccc(-c2ccc(OC(F)(F)F)cc2)c1
inactive: Potency (Furin (Homo sapiens)) | Potency [6] | Potency [2] | Potency [5]

COc1ccc(-c2nc3cc(F)ccc3s2)cc1OC
inactive: activity, negative = inhibition [8] -4.14% [at 5.51 µM] | activity change, negative = inhibition [3] -16.8% [at 12.7 µM] | activity change, negative = cytotoxicity [9] -2.06% [at 4.93 µM] | activity change, negative = cytotoxicity [10] 0.919% [at 4.93 µM] | Potency [5]
active: Potency (Furin (Homo sapiens)) 3.43 µM

CCN(CC)c1ccc(/C=N/NC(=O)c2ccc(O)cc2)cc1
inactive: Potency [6] | Potency [9] | Potency [10] | Potency [5] | Potency [11]
active: Potency (Furin (Homo sapiens)) 24.1 µM

O=C(O)c1ccc(-c2cc(C(F)(F)F)ccc2Cl)cc1
inactive: Potency (Furin (Homo sapiens)) | Potency [6] | Potency [2]

O=C(O[C@@H]1Cc2c(O)cc(O)cc2OC1c1ccc(O)c(O)c1)c1cc(O)c(O)c(O)c1 (some centres not stated)
-4.33%: max response ([15]; measured here: lipid channel max response)
-10%: max response ([15]; measured here: cell count channel max response)
inactive: Potency [12] | outcome [13] | outcome [14] | activity change, negative = inhibition ([15]; at 57.5 µM (top of the series)) 6.43% | Potency (Furin (Homo sapiens)) | Potency [2] | Potency [5]
active: Potency [1] 35.5 µM | Potency [3] 14.1 µM | Potency [7] 25.1 µM | Potency [4] 0.708 µM

N#C/C(=C\c1ccc(-c2ccc(Cl)c(C(=O)O)c2)o1)c1nc2ccccc2[nH]1
active: Potency [16] 112 µM | Potency [1] 25.1 µM | Potency [3] 22.4 µM | Potency [7] 126 µM | Potency [21] 79.4 µM
inactive: Potency (Furin (Homo sapiens)) | Potency [2] | Potency [5] | Potency [17] | outcome [18] | activity change, negative = inhibition [19] -25.6% [at 12.7 µM] | outcome [20]
